Results published in the OligoGym collection.

Target: TRPM3
Experiment: pooled miR-30 sensor sort-seq; sequence = guide strand
Settings: shRNA
Also: reference of the scale not given here.

| Sequence | sensor-assay potency score (higher = more potent) |
| --- | --- |
| TTGTCTTTCATATTGACCGAAT | -0.665 |
| TTTCTCATTCTGAAGCACGGAG | -0.126 |
| TTGTTCTTGAACTCCAAGCTGA | -0.171 |
| TATTTTACCATCCTCTCGGGTC | -0.479 |
| TTGTCTTCGAAGTTTCACCTCT | 0.148 |
| AATGTCGTCAACCATGTCGTTC | -1.05 |

Target: TRPM6
Experiment: as above
Settings: shRNA

| Sequence | sensor-assay potency score (higher = more potent) |
| --- | --- |
| TTGTTGTTGTTATACTTCCGGA | -0.714 |
| TTGAGTAATTCTTCAACTCTTC | -0.179 |
| TAAAACTATGACTCCTAGCGAA | -0.766 |
| TGTTCTTTTGACTTCTTCCTTG | 0.00322 |
| TATAGATCAATTTTTGAGCAGC | -0.262 |
| TTGTATTGTAGAGCTCTTCCAG | -0.0378 |
| TAGAACTCATAGACTTTCCTGG | 0.494 |
| TATGTTATCACAGAGTTCCTGG | 0.658 |
| TTGAGTGTTGTGAGCTTGCTGA | -0.408 |
| TAATTCTTCAACTCTTCTGAGG | -0.79 |
| TAAGTGAGCAATAGGCTCGTGC | -0.42 |
| TAAATGTAACAGATGATCCAGT | 0.213 |

Target: TRPV1
Experiment: as above
Settings: shRNA

| Sequence | sensor-assay potency score (higher = more potent) |
| --- | --- |
| TAGCTGTCCGTGTAGCTGGCGT | -0.712 |
| TTGAGCAGGAGGATGTAGGTGA | 1.19 |
| TTGGTGTTCCAGGTGGTCCAGT | -0.829 |
| ATGCTCGTCACAAACTTCGTGT | -0.192 |
| TCGCAGATAAACTTCCTCGGGC | 0.131 |
| TAGTAGCTGTCCGTGTAGCTGG | -0.744 |
| TTAAGGAAGCTCTTCTCCGTGT | -0.306 |
| ATGTAGACAAACATGAAACGGC | -0.484 |
| TAGTAGAGCATGTTGGTCCAGC | -0.185 |
| TTGAAGTAGAAGATGCGCTTGA | 0.616 |
| TTGTCTGTGAGGTGCTTCTTGC | -0.584 |
| TAACTCGGAAATAGTCTCCAGT | 0.133 |

Target: TSC1
Experiment: as above
Settings: shRNA

| Sequence | sensor-assay potency score (higher = more potent) |
| --- | --- |
| TATCTTTTTCAATACTATCTTC | -0.463 |
| TAGATATTGCAGCTTCTTCTTT | -0.827 |
| TAGAGTGACAGAACCTTTGCTG | 0.691 |
| TTCCAGGTAATAATCCACCAAG | -1.16 |
| ATATTTAACAACATCAGCCGAG | 0.191 |
| TGAACTTGCACTCAGACCCTGG | -0.099 |
| TAGCTGTCCAACACTGTCCGGG | -0.0259 |
| TAGATATTTCTTCTGTTCCAAA | -1.26 |
| TTCTCTTGTAACTTCAACTGAT | 0.432 |
| TAGCATGGTTATCAACACCAAG | -0.952 |
